Z-score and composite z-score data for 9 molecules are collected here from PubChem BioAssay.

The structures appear in SMILES notation. Activity calls are given as the source filed them. Unless noted, how the calls were made is not given here.

A short description of test [1]: A549 cell viability effects, profiling panel, calcein-AM fluorescence, 48 h, basal (AID 1162). Further: test concentration not given here. The note with it: higher = more signal.
A short description of test [2]: adipocyte viability effects, profiling panel, cell-based, 3T3-L1 adipocytes, calcein-AM fluorescence, 48 h, basal (AID 1163). Further: test concentration not given here. The note with it: 3T3-L1 adipocytes viability, higher = more signal.
The nature of test [3]: HepG2 cell viability effects, profiling panel, calcein-AM fluorescence, 48 h, basal (AID 1164). Further: test concentration not given here. The note with it: higher = more signal.
A short description of test [4]: MM1S cell viability effects, profiling panel, calcein-AM fluorescence, 48 h, basal (AID 1165).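 Further: viability of MM1S multiple myeloma cells under basal unstimulated conditions; test concentration not given here.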 The note with it: higher = more signal.
A short description of test [5]: basal RPMI8226 viability, no added stimulus, profiling panel, cell-based, calcein-AM fluorescence, 48 h, PK04 Diversity Set (AID 1166).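 Further: cells grown under basal conditions without added stimulus; test concentration not given here.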 The note with it: RPMI8226 myeloma viability, higher = more signal.
Test [6] in a line: basal HepG2 mitochondrial membrane potential changes, profiling panel, cell-based, JC-1 fluorescence, 24 h, 100 nL compound (AID 1167). Further: test concentration not given here. The note with it: higher = more signal.
Test [7] in a line: basal 3T3-L1 adipocyte mitochondrial potential changes, profiling panel, cell-based, JC-1 fluorescence, 3T3-L1 adipocytes, 24 h, 100 nL compound (AID 1168). Further: test concentration not given here. The note with it: JC-1 mitochondrial fluorescence, higher = more signal, called active from +8 up or from −8 down.
Test [8] in a line: basal RPMI8226 mitochondrial membrane potential changes, profiling panel, cell-based, JC-1 fluorescence, 24 h, 100 nL compound (AID 1169). Further: test concentration not given here. The note with it: RPMI8226 myeloma, JC-1 mitochondrial potential fluorescence, higher = more signal.
A short description of test [9]: basal MM1S mitochondrial membrane potential changes, profiling panel, cell-based, JC-1 fluorescence, 24 h, 100 nL compound (AID 1170). Further: test concentration not given here. The note with it: higher = more signal.
The nature of test [10]: A549 lung cancer cell viability effects, profiling panel, resazurin fluorescence, 24 h, PK04 Diversity Set (AID 1171). Further: test concentration not given here. The note with it: higher = more signal, called active from +8 up or from −8 down.
The nature of test [11]: HepG2 liver cancer cell viability effects, profiling panel, resazurin fluorescence, 24 h, PK04 Diversity Set (AID 1172). Further: test concentration not given here. The note with it: higher = more signal.
A short description of test [12]: basal S. cerevisiae growth modulation, no modifier, primary screen, OD600, strain BY4716, 24 h, basal condition (AID 1173). The note with it: OD600, 24 h, higher = more signal, called active from +8 up or from −8 down.
Test [13] in a line: MM1S myeloma cell viability, profiling panel, resazurin fluorescence, basal, 24 h, PK04 Diversity Set (AID 1174). Further: test concentration not given here. The note with it: higher = more signal, called active from +8 up or from −8 down.
For test [14], the target named is Dihydroorotate dehydrogenase (quinone), mitochondrial (Plasmodium falciparum (isolate 3D7)) (UniProt Q08210). Nature of the test: PfDHODH enzyme inhibitors, primary screen, biochemical, C-terminal His tag, absorbance 600 nm (AID 1175).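 Further: recombinant parasite enzyme with a five histidine tag at its C terminus; test concentration not given here.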 The note with it: DCIP absorbance 600 nm, higher = more signal, called active from +8 up or from −8 down.
A short description of test [15]: P. aeruginosa biofilm formation inhibitors, primary screen, strain PAO1, LB-PBS medium, absorbance 600 nm (AID 1176). Further: test concentration not given here. The note with it: P. aeruginosa PAO1 growth/biofilm, A600, 12 h; higher = more signal.
Test [16] is described as follows: S. cerevisiae RM11-1a growth modifiers, primary screen, strain RM11-1a, OD600, basal, 24 h (AID 1177).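 Further: cultures grown under basal conditions with no added stressor; test concentration not given here.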 The note with it: OD600, 24 h, higher = more signal, called active from +8 up or from −8 down.
A short description of test [17]: E. coli acrAB mutant growth effects, primary screen, E. coli filamentation inducers, strain DRC39, OD650, 24 h (AID 1178).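 Further: growth measured as culture turbidity by optical density at 650 nm; test concentration not given here.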 The note with it: higher = more signal, called active from +8 up or from −8 down.
A short description of test [18]: E. coli acrAB mutant growth effects, primary screen, E. coli filamentation inducers, strain DRC39, OD650, 48 h (AID 1179).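 Further: screen aims at cell division blockers that make cells filament.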 The note with it: E. coli DRC39 delta-acrAB growth, higher = more signal, called active from +8 up or from −8 down.
Test [19] can be described thus: RPMI8226 myeloma cell viability, profiling panel, resazurin fluorescence, basal, 24 h, PK04 Diversity Set (AID 1180).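 Further: RPMI8826 multiple myeloma cell line at 5000 cells per well; test concentration not given here.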 The note with it: higher = more signal.
For test [20], the target named is E3 ubiquitin-protein ligase XIAP (Homo sapiens) (UniProt P98170). The test can be described thus: XIAP binders, primary screen, biophysical, small-molecule microarray, fluorescence 635 nm (AID 1181).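 Further: score merges 667 nm emission and signal to noise over triplicate slides.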 The note with it: small-molecule microarray binding, higher = more signal.
Sequence of E3 ubiquitin-protein ligase XIAP (Homo sapiens) (P98170 whole entry, looked up): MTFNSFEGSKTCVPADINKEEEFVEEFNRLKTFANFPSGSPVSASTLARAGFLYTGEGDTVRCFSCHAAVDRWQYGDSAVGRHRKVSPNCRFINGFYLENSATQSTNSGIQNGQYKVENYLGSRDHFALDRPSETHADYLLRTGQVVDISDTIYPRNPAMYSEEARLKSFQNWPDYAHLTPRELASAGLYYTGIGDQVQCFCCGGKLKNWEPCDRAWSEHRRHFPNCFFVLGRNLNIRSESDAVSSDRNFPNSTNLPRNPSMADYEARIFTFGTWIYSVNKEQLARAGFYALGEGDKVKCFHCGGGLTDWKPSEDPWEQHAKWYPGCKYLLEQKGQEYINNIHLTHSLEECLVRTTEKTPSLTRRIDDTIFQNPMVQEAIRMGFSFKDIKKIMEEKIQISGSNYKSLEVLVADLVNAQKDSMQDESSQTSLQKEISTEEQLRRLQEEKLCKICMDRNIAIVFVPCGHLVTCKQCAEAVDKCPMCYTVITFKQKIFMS

Sequence of Dihydroorotate dehydrogenase (quinone), mitochondrial (Plasmodium falciparum (isolate 3D7)) (Q08210 whole entry, looked up): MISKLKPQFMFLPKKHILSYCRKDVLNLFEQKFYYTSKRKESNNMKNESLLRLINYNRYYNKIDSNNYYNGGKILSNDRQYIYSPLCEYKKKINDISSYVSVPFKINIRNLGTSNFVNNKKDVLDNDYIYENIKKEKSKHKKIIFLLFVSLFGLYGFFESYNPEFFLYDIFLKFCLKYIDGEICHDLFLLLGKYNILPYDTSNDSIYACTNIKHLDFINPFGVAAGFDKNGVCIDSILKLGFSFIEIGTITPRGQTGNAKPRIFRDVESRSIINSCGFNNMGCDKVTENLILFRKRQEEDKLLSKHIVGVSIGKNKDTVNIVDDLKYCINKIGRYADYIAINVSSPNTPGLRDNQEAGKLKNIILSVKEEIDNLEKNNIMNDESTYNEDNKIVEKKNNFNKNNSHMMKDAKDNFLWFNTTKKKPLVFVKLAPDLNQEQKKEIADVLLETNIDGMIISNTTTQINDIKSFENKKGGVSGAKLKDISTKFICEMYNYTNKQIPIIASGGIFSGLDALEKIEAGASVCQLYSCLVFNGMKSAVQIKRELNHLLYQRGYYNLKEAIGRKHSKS

On to `CC(C)(C)OC(=O)CC[C@]1(C(=O)N2CCOCC2)N=C(c2ccc(OCCCO)cc2)O[C@H]1c1ccccc1`, for which the z-score in [1] was 0.134; in [2], 0.233; in [3] it was 1.01; in test [4], 1.38; in test [5] it was 0.0928; in test [6] it was 0.839. The z-score is 0.453 (inactive) in [7]; 0.0149 in test [8]; -0.703 in [9]; -0.743 (inactive) in test [10]; -0.149 in test [11]; -0.243 (inactive) in [12]. For the same molecule, the z-score is -1.56 (inactive) in test [13]; -0.537 (inactive) in [15]; -0.294 (inactive) in [16]; 0.301 (inactive) in [17]; 0.553 (inactive) in [18]; 0.48 in test [19]. Moreover, the results for the composite z-score in [14] and in test [20] were -0.127 (inactive) and 0.0003, respectively.
Turning to `CC(C)N1CC=CC23O[C@@H]4C=CCCOC(=O)C4[C@H]2C(=O)N(CCO)[C@@H]3C1=O` (stereo not given in full), the z-score in [1] is -0.555; in test [2] it was -0.0175; in test [3], -2.03; in test [4], 0.506; in test [5], 0.0275; in test [6] it was -0.333. The z-score in [7] was 0.5 (inactive); in test [8], 1; in [9], 0.862; in test [10] it was 1.06 (inactive); in test [11], 1.74; in test [12] it was -0.913 (inactive). Besides, the z-score in test [13] was 0.839 (inactive); in test [15], 0.525 (inactive); in test [16], -0.199 (inactive); in test [17], -0.141 (inactive); in [18] it was -0.327 (inactive); in [19], 0.475. Moreover, the composite z-score is -2.29 (inactive) in test [14] and -0.251 in test [20].
`CC(C)(C)OC(=O)CC[C@]1(C(=O)NCCN2CCOCC2)N=C(c2ccc(OCCCO)cc2)O[C@H]1c1ccccc1`: the z-score in test [1] was 1.01; in test [2] it was -1.82; in test [3] it was 0.549; in test [4], 0.251; in test [5], -0.51; in test [6], -0.342. In addition, the z-score is 0.134 (inactive) in test [7]; -0.69 in test [8]; -0.158 in test [9]; 0.0762 (inactive) in test [10]; -0.385 in [11]; 0.26 (inactive) in [12]. The z-score in test [13] is 0.0457 (inactive); in test [15], -0.347 (inactive); in test [16], 0.574 (inactive); in test [17], -0.0656 (inactive); in test [18] it was -0.448 (inactive); in [19], 0.13. Also, the composite z-score in test [14] is -1.63 (inactive); in test [20] it was -0.031.
On to `CC=CC(O)C1C=CC2C(=O)N(C)C(=O)C2N1Nc1ccc([N+](=O)[O-])cc1[N+](=O)[O-]` (stereo not given), for which the z-score in [1] was -0.481; in test [2], -0.682; in [3] it was 0.275; in [4], -1.73; in test [5], -0.485; in test [6], -0.744. The z-score is -0.453 (inactive) in [7]; 0.0263 in [8]; -0.635 in test [9]; -0.574 (inactive) in test [10]; -1.12 in [11]; 0.554 (inactive) in test [12]. For the same molecule, the z-score is -0.831 (inactive) in test [13]; 0.599 (inactive) in test [15]; 0.658 (inactive) in [16]; -0.476 (inactive) in test [17]; -0.618 (inactive) in test [18]; -0.606 in test [19]. Besides, the values for the composite z-score in [14] and in test [20] were 0.295 (inactive) and -0.247, respectively.
For `C=CCC(OC(C)=O)[C@@H]1[C@@H](N(Cc2ccc(-c3ccccc3)cc2)C(=O)c2cccc3ccccc23)c2cc(OCCCO)ccc2N1C(=O)Cc1ccc2ccccc2c1` (stereo not given in full), the z-score in test [1] is -0.0841; in [2], -0.38; in [3], -0.0632; in [4], -0.211; in [5], -0.183; in [6] it was 1.47. Moreover, the z-score is -1.43 (inactive) in [7]; 1.22 in test [8]; 0.313 in test [9]; 0.74 (inactive) in [10]; 0.0989 in test [11]; -0.456 (inactive) in test [12]. Also, the z-score is -0.144 (inactive) in test [13]; 0.374 (inactive) in test [15]; -0.611 (inactive) in [16]; 0.326 (inactive) in [17]; -0.299 (inactive) in test [18]; -0.187 in test [19]. Besides, the composite z-score was 0.0505 (inactive) in test [14] and 0.18 in [20].
As for `O=C1c2ccccc2[C@@]2(Cc3ccccc3N(C3CC3)C2=O)[C@H](c2ccc(CO)cc2)N1C1CCCCC1`, the z-score is -0.506 in [1]; -0.621 in test [2]; -0.578 in [3]; -0.258 in [4]; -2.4 in test [5]; -0.266 in test [6]. The z-score in test [7] is -0.971 (inactive); in test [8], 0.818; in [9] it was 0.144; in test [10], -0.179 (inactive); in test [11], -0.319; in [12] it was 0.979 (inactive). For the same molecule, the z-score is -0.36 (inactive) in test [13]; 0.264 (inactive) in test [15]; 1.24 (inactive) in test [16]; 0.609 (inactive) in test [17]; 0.106 (inactive) in [18]; -0.546 in test [19]. Also, the composite z-score in [14] was -4.68 (inactive); in test [20], 0.242.
As to `COc1ccc([Si](C)(C)[C@H]2[C@H](CC(=O)N3Cc4ccccc4C[C@H]3CO)O[C@@]3(C(=O)N(Cc4cccc(N5CCCCC5=O)c4)c4ccccc43)[C@@H]2C)cc1`, the z-score in [1] is -0.463; in [2] it was 0.785; in [3], -0.229; in [4], -1.87; in test [5] it was -3.08; in test [6] it was -0.189. In addition, the z-score in test [7] is -0.198 (inactive); in test [8] it was -1.07; in [9], -1.46; in [10], -0.646 (inactive); in [11], -0.376; in [12], -0.704 (inactive). The z-score in [13] is -2.39 (inactive); in test [15], 1.42 (inactive); in test [16], 0.662 (inactive); in test [17] it was -0.235 (inactive); in test [18] it was -0.435 (inactive); in test [19], -1.74. In addition, the composite z-score is -0.614 (inactive) in [14] and 0.208 in test [20].
Regarding `O=c1cccc(-c2cccc(Cl)c2)o1`, the z-score in [1] is -1.09; in test [2] it was -0.164; in test [3], -0.0227; in [4] it was -0.345; in test [5] it was -0.895; in [6], -0.687. The z-score was 0.308 (inactive) in [7]; 0.86 in test [8]; -0.024 in test [9]; 0.0053 (inactive) in test [10]; -0.381 in test [11]; -8.75 (active) in [12]. Moreover, the z-score was 0.149 (inactive) in [13]; -0.377 (inactive) in test [15]; -0.401 (inactive) in [16]; 0.304 (inactive) in test [17]; -0.326 (inactive) in [18]; -0.4 in [19]. Besides, the results for the composite z-score in [14] and in test [20] were -0.0422 (inactive) and -0.0052, respectively.
With `CCOC(=O)C[C@H]1[C@H](OC(=O)c2ccc(-c3ccccc3)cc2)[C@@H](NC(=O)c2ccc3ccccc3c2)c2cc(OCCCO)ccc2N1C(=O)c1ccc2ccccc2n1`, the z-score was 0.245 in test [1]; 0.543 in test [2]; -0.573 in test [3]; 0.477 in test [4]; -1.06 in test [5]; 1.33 in test [6]. The z-score in [7] is 1.26 (inactive); in [8] it was 0.729; in test [9], 0.164; in test [10], 0.094 (inactive); in test [11], -0.138; in test [12], -0.158 (inactive). Besides, the z-score is 0.175 (inactive) in test [13]; 0.927 (inactive) in [15]; -0.736 (inactive) in test [16]; -0.936 (inactive) in test [17]; -0.808 (inactive) in test [18]; -0.152 in [19]. Moreover, the composite z-score in test [14] was -0.746 (inactive); in test [20] it was -0.394.
